Source: PubChem BioAssay AID485298 (National Center for Advancing Translational Sciences (NCATS), 2010)
The campaign covered roughly 320,000 compounds. About 740 (0.23%) were called active. Inconclusive results (about 2%) are left out. Calls follow the shape of the dose curve; as a rule, active = well fitted activation curve with a large enough effect; inconclusive = small, poorly fitted or top-dose-only effect; inactive = no such curve, though single readings can be large or run the other way. The sample as a whole holds a higher share of actives than the screen did.

Test: qHTS Assay for Small Molecule Inhibitors of Mitochondrial Division or Activators of Mitochondrial Fusion; also: nearly all actives have a fitted effect of over 45% in size
Settings: S. cerevisiae fusion-defective mutant growth rescue, CellTiterGlo 48 h; series mostly up to 46.1 µM
Description: NIH Chemical Genomics Center [NCGC] NIH Molecular Libraries Probe Production centers Network [MLPCN] MLPCN Grant: MH081279-01 Assay Submitter (PI): Jodi M. Nunnari NCGC Assay Overview: The budding yeast S. cerevisiae is a powerful system to study mitochondrial fusion. Unlike other organisms, yeast cells without functional mitochondrial DNA (mtDNA) can be propagated and studied as long as they maintain a mitochondrial compartment and are provided with a fermentable carbon source. When mitochondrial fusion is blocked in yeast, mitochondrial tubules rapidly fragment and division continues unopposed. Under conditions where fusion is compromised in mammalian cells, nearly identical changes in mitochondrial structure have been observed. Thus, these findings indicate that steady state mitochondrial structure in cells is a characteristic and specific indicator of fusion activity. Mounting evidence has pointed to a connection between mitochondrial dynamics and apoptosis in mammalian cells. These studies indicate that in mammalian cells mitochondrial dynamics are more integrated into cellular processes than in yeast cells and have evolved not only to distribute the organelle but also to aid in the regulation of cellular homeostasis. Mitochondrial fusion proteins attenuate apoptosis by inhibiting the release of cytochrome c from mitochondria, in part by controlling cristae structures. Thus, small molecules that inhibit mitochondrial […] may promote apoptosis and potentially act as novel chemotherapeutics and stimulation of apoptosis has become an attractive target of anti-cancer therapies. To identify inhibitors of mitochondrial division, we exploit the growth phenotypes of mitochondrial fusion-defective mutants. The temperature sensitive fusion alleles, such as fzo1-1 and mgm1-5, cause mitochondrial membranes to fragment in cells under non-permissive conditions and cells lose mtDNA, and are unable to grow in the presence of non-fermentable carbon source glycerol. Inhibiting mitochondrial division rescues growth. We have developed and optimized a luminescence cell viability assay in 1536 well format for the identification of inhibitors in the yeast mitochondrial fusion-defective assay.
The yeast glycerol stocks where kindly supplied by the laboratory of Dr. Jodi Nunnari, University of California, Davis. All yeast glycerol stock solutions were stored in single use aliquots at -80C. The CellTiterGlo luminescence reagent, containing luciferase and luciferin, were purchased from Promega, and the reagents were stored according to manufacturer's instructions. The Buffer components for the YPEG yeast growth medium were purchased from Sigma-Aldrich (St. Louis, MO). YPEG growth medium: 1% (w/v) yeast extract, 2% (w/v) Bacto-peptone, 3% Ethanol, 3% glycerol, 0.4mM Tryptophan, 0.36mM Adenine. qHTS Assay Protocol: 1.#Dispense 2.5 ul yeast growth medium per 1536 well plate. 2.#Transfer 23 nl per well of compound to plate. 3.#Dispense 2.5 ul yeast solution at appropriate seeding density per well. 4.#Incubate for 48 hours at 37C. 5.#Dispense 5 ul of CellTiterGlow solution per well. 6.#Incubate at ambient for 10 minutes. 7.#Read using bio-luminescence protocol on Viewlux.
Potency is read from the fitted curve at half-maximal effect.

Potency, active:
CCCCCc1ccc(-c2ccc(C(=O)O)cc2)nc1 15.8 µM
Cc1ccc(C(=O)OC(C)CN2CCOCC2)cc1 (stereo unspecified) 22.4 µM
CCC(=O)Nc1ccc(-c2ccc(N3CCCCC3)nn2)cc1 17.8 µM
O=C1C=C(c2cccc(Cl)c2O)C[C@@H](c2ccc(F)cc2)C1 11.2 µM
N#Cc1nc(Cc2cccc3ccccc23)oc1NCc1ccc2c(c1)OCO2 11.2 µM
O=C(C(NS(=O)(=O)c1cccc2nsnc12)c1ccccc1)N1CCN(c2ccccc2)CC1 (stereo unspecified) 17.8 µM
O=C(C1CCCN(S(=O)(=O)c2ccccc2)C1)N1CCN(c2ccc(F)cc2)CC1 (stereo unspecified) 3.98 µM
COc1cccc(/C=C2\Sc3ccc(C(=O)NCC4CCCO4)cc3N(C)C2=O)c1 (stereo unspecified) 17.8 µM
OCCn1c(-c2ccccc2)csc1=Nc1ccccc1 11.2 µM

Potency, inactive:
Cc1ccc(C(=O)NC(=S)Nc2ccc3[nH]c(=O)[nH]c3c2)cc1C
Cn1cc(CCC(=O)NCc2ccc3c(c2)OCO3)c2ccccc21
C=CCn1c(CCNC(=O)c2ccccc2F)nnc1SCC(=O)Nc1ccc(OC)cc1
Cc1ccc(NC(=O)Cn2nnc3sc4c(c3c2=O)CCC(C)C4)cc1 (stereo unspecified)
CCCCN(C(=O)C(CCSC)N1C(=O)c2ccccc2C1=O)c1c(N)n(CCC)c(=O)[nH]c1=O (stereo unspecified)
COC(=O)c1c(NC(=O)CSc2nncs2)sc2c1CCCCC2
Nc1ccc(Nc2cc(O)c3ncccc3c2)cc1
COC(=O)C(C)N=Cc1ccccc1 (stereo unspecified)
COc1ccccc1-n1c(-c2ccc(C)cc2)cn2c3c(=O)n(C)c(=O)n(C)c3nc12
COc1ccc(CCNC(=S)N2CCN(S(=O)(=O)c3ccc(Cl)cc3)CC2)cc1
CCC(C)(C)n1nnnc1CN1CCN(c2nc3ccc(C)cc3cc2C#N)CC1
Cc1cc(-c2nnc(CCC(=O)NC(c3ccccc3)c3ccccc3)o2)no1
O=C(/C=C/c1ccccc1)Oc1coc(CSc2ncccn2)cc1=O
Cc1ccc(C2C=C(c3ccc(Cl)cc3)Nc3nc(NC(=O)CCC(=O)O)nn32)cc1 (stereo unspecified)
O=C(COC(=O)c1ccccc1NC(=O)c1ccco1)Nc1ccc2c(c1)OC(F)(F)O2
COc1ccc(S(=O)(=O)N2CCN(CC(=O)N3c4ccccc4CC3C)CC2)cc1OC (stereo unspecified)
COC(=O)COc1ccc(C2NC(=O)NC(C)=C2C(=O)NCc2ccccc2)cc1OC (stereo unspecified)
Cc1ccc2c(N)c(C(=O)c3ccccc3)sc2n1
O=C(CNC(=O)c1ccc(F)cc1)c1ccccc1
COC(=O)c1c(C(=O)OC)c2n(c1C)CCS2
CCc1nc2sc(C(=O)O)c(N)c2c2c1CCCC2
CC(=O)Nc1ccc(C(=O)Nc2cccc(S(=O)(=O)NC3=NCCC3)c2)cc1
C=CC1(C)CC(=O)C2(O)C(C)(O1)C(OC(C)=O)C(O)C1C(C)(C)CCC(O)C12C (stereo unspecified)
CC1CCCCC1NC(=O)CO/N=C/c1ccc(OC(F)F)cc1 (stereo unspecified)
Cc1cc(C)cc(C(=O)OCC(=O)NCCNC(=O)COC(=O)c2cc(C)cc(C)c2)c1
c1n[nH]c(NCc2ccc3c(c2)OCO3)n1
CSCC(NS(=O)(=O)c1ccc(C)cc1)C(=O)O (stereo unspecified)
NC(=O)C1CCN(Cc2nc3c(Br)cc(Br)cc3c(=O)[nH]2)CC1
O=C(C(NS(=O)(=O)c1cccc2nsnc12)c1ccccc1)N1CCN(c2ccccn2)CC1 (stereo unspecified)
CCCC(C)C(=O)OCC(=O)Nc1c(Br)cc(C)cc1Br (stereo unspecified)
CCC(C)(C)n1nnnc1C(c1ccc(OC)c(OC)c1)N1CCN(C(=O)c2ccco2)CC1 (stereo unspecified)
Cc1ccc(O)c(CNc2nc3ccccc3n2C)c1
CCOC(=O)c1ccc(-c2ccc(/C=C(\C#N)C(=O)Nc3ccc(C)cc3)o2)cc1
C=CCn1nc(-c2ccccc2)c2c(C)onc2c1=O
Cc1ccc(S(=O)(=O)N2CCCC(C(=O)N3CCN(C)CC3)C2)cc1 (stereo unspecified)
COc1ccccc1-n1cnc2cc(C(=O)NCC3CCCO3)ccc21 (stereo unspecified)
CC(=O)Nc1cccc(Nc2nc(-c3cccs3)nc3ccccc23)c1
COc1cc(OC)cc(-c2c(-c3ccc(F)cc3)c3cc(-c4ccc5cc[nH]c5c4)ccc3n2C)c1
CC1(C)Cc2ccccc2/C(=C/C(=O)c2ccccc2)N1
Clc1ccc(C2[C@H]3CN(CC4CCCCC4)[C@H](c4ccccc4)C34CC2(c2cccnc2)C4)cn1 (stereo partly specified)
CCC1=Nc2cc(C(=O)NCCN3CCCC3)ccc2Sc2ccc(C)cc21
CCOC(=O)c1cc2c(n(-c3ccc(C)cc3)c1=O)CCCC2=O
